Pf apPOL block: Pf-apPOL DNA polymerase inhibition | Recombinant Pf-apPOL, molecular beacon fluorescence, 1.5 h | 0.25% of 210,000 active | AID 1794808 | inhibition, % at 10 µM
mHTT CaM bind: disrupts binding of mutant huntingtin to calmodulin; P42858; AlphaScreen His-mHTT/GST-CaM binding, luminescence; inhibition, % at 15 µM; 3.6% of 190,000 active;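 further: 0% = both proteins with DMSO and 100% = one protein alone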
Active calls of the source: *; . = not tested or not shown; + = active, no number. The sample as a whole holds a higher share of hits than the screen did. No stated cut-off is given here; in the data, active means inhibition above about 50%; inactive means the rest.

SMILES	Pf apPOL block	mHTT CaM bind
O=C1CC(c2ccccc2)CC2=C1C(c1ccc(Cl)cc1)Nc1ccccc1N2 (stereo unspecified)	10	45
C(=Nc1c2ccccc2nc2ccccc12)c1ccco1	.	56*
Cc1nc2c(C(=O)NCCc3ccccc3)cnn2c(C)c1Cc1ccccc1F	-12	70*
NNc1ncc([N+](=O)[O-])c2nc[nH]c12	.	100*
Cc1cc(C)cc(NC(=O)N2CCC3(CC2)Nc2cc(F)ccc2-n2cccc23)c1	2	71*
COc1cccc(-n2nc(C(=O)N3CCCC(C)C3)c3ccccc3c2=O)c1 (stereo unspecified)	-1	0
O=C(NC(c1ccc(Cl)cc1)c1ccc2cccnc2c1O)c1ccccc1 (stereo unspecified)	-2	100*
Cn1ccc2c(-c3ccc(F)cc3F)cc3c(c21)C1CCC3C1 (stereo unspecified)	-35	59*
Cc1cc(C)cc(NCc2cc3c(cc2[N+](=O)[O-])OCO3)c1	-6	68*
Nc1ncnc(SC2=NCCS2)c1[N+](=O)[O-]	0	59*
Cc1cccc(NC(=O)N2CCCC2c2ccccc2C)c1 (stereo unspecified)	-5	-8
CC1(C)CC(=O)C2=C(C1)OC(N)=C(C#N)C2c1ccc(Br)cc1 (stereo unspecified)	-5	4
COc1ccc(C)cc1NC(=O)N1CCn2cccc2C1Cc1ccccc1 (stereo unspecified)	-5	48
COCCNC(=O)C1Cc2ccccc2N2CCN(c3cccc(Cl)c3)CC12 (stereo unspecified)	2	57*
CC(C)Cn1cc2c3c(cccc31)CN(C(=O)c1cnccn1)CC2	-2	19
COc1ccccc1NCC(O)CC1C(C)=C(C)c2ccccc21 (stereo unspecified)	1	63*
Cc1ccc(Cl)cc1N1CCN(CCCNC(=O)C2(n3cccc3)CCCCC2)CC1	-12	86*
COc1ccc(-c2csc3c(=O)n(Cc4ccc(C)cc4)cnc23)cc1OC	-2	-15
CSC(=NNc1ccccc1C(F)(F)F)NC(=O)c1c(Cl)cccc1Cl	0	.
CC1CN(C(=O)N2CCOCC2)CC(C)O1 (stereo unspecified)	.	-4
Oc1ccc(-c2csc(-c3c[nH]c4ccccc34)n2)cc1O	8	99*
COC(=O)C12CC3CC(CC(NC(=O)c4csc(-c5ccccc5)n4)(C3)C1)C2	2	-4
CCN(CC)CCC(c1cc(OC)c(OC)c(OC)c1)c1c(OC)cc(OC)c2c(C)cc(=O)oc12 (stereo unspecified)	-13	16
COc1cc(CN2CC(C)CC(C)C2)cc(I)c1O (stereo unspecified)	-10	2
CN(C)CCNC(=O)C1CCN(c2nc3ccc(-c4ccsc4)nc3s2)CC1	4	66*
SMILES	Pf apPOL block	mHTT CaM bind
COc1ccc(Oc2c(C)oc3c(CN4CCN(C)CC4)c(O)ccc3c2=O)cc1	-8	4
O=C(CC1c2ncccc2C(=O)N1c1ccccc1)NC1CCCCCC1 (stereo unspecified)	2	2
O=C1C(=C2C/C(=N/O)c3ccccc32)C(=O)c2ccccc21	.	+
Cc1ccccc1C(=O)Nc1cnc(-c2cccc(Cl)c2)nc1	-2	-8
CN(C)c1cccc(C(=O)N2CCC(CCOCc3cccc(F)c3)CC2)c1	-6	48
COc1cccc(C2CN(C(=O)c3cccs3)CC2C(=O)N2CCCCC2)c1 (stereo unspecified)	-1	4
Cc1ccccc1CNC(=O)C1(C)CCCN(S(=O)(=O)c2cccc(Cl)c2C)C1 (stereo unspecified)	-3	61*
COc1cc(C=Nc2ccc(C)c(C)c2)ccc1O	3	19
Cc1cc(C)c2c(N)c(C(=O)NCC(=O)O)sc2n1	-5	-3
COc1ccc(-n2c(C)c3c(C)nnc(C)c3c2C)cc1OC	3	5
Cn1ccc2c(N3CCOCC3)cc3c(c21)C1CCC3C1 (stereo unspecified)	2	22
COC(=O)c1ccc(-c2csc(NC(=O)Nc3ccc4c(c3)OCO4)n2)cc1	-7	-6
CC(=O)c1ccc(NC(=O)CN(C)S(=O)(=O)c2ccc3[nH]c4c(c3c2)CCCC4)cc1	-2	41
Cc1cccc(S(=O)(=O)N2CCSC2c2ccccc2Cl)c1 (stereo unspecified)	5	-35
O=C(O)C1Cc2[nH]cnc2C=N1 (stereo unspecified)	.	23
COC(=O)c1ccc(NC(=O)CSc2nc(=O)[nH]c3c2CCC3)cc1	2	3
Cc1ccccc1N1C(=O)CSC12C(=O)Nc1ccccc12 (stereo unspecified)	9	1
COc1cc(C2C(C#N)=C(N)Oc3n[nH]c(C(F)(F)F)c32)cc(OC)c1OC (stereo unspecified)	0	7
Cc1onc(-c2ccccc2Cl)c1C(=O)Nc1cccc(-c2cn3cccnc3n2)c1	-6	16
COc1ccc(C2CC(O)(c3ccccc3)Oc3cc(C)c(Cl)c(C)c32)cc1 (stereo unspecified)	-3	89*
CN(C)c1ccc(C(NC(=O)Cc2ccccc2)c2ccc3cccnc3c2O)cc1 (stereo unspecified)	0	41
Cc1ccc(NC(=O)C2c3ccccc3C(=O)N(C)C2c2c[nH]c3ccccc23)c(Cl)c1 (stereo unspecified)	-6	87*
O=C(c1ccccc1)N1CCC(CCNS(=O)(=O)c2cc(F)ccc2F)CC1	-3	49
COCCCNC(=O)C1CCN(Cc2cc3ccccc3n2Cc2ccccc2C)CC1	2	64*
Cc1ccc(CN2C(=O)CN(CC(=O)O)C(=O)C2c2ccccc2F)cc1 (stereo unspecified)	-12	0
SMILES	Pf apPOL block	mHTT CaM bind
COc1ccc(OC)c(C2C=C(c3ccc(Cl)cc3)Nc3nnnn32)c1 (stereo unspecified)	0	17
O=C(C1c2ccccc2CC(=O)N1Cc1ccccc1)N1CCC2(CC1)OCCO2 (stereo unspecified)	1	7
CCOC(=O)C(C)Oc1ccc(NS(=O)(=O)c2cc(OC)ccc2OC)cc1Cl (stereo unspecified)	2	.
O=C(CSc1nnc(-c2ccncc2)o1)NCC1CCCO1 (stereo unspecified)	1	-11
CN(C)c1ncncc1N1CCC(C(=O)N2CCCC2)CC1	4	-5
Cc1ccc(NC(=O)c2nc(C)oc2C)c(C)c1	1	-12
CN1CCCc2cc(CCNC(=O)C34CC5CC(CC(C5)C3)C4)ccc21	1	53*
O=C(NCCS(=O)(=O)N1CCN(c2ncccn2)CC1)c1cnccn1	3	-7
Cc1ccc(N=Cc2cc(Br)cc(Cl)c2O)c(N)c1	4	61*
Cc1ccc(NC2=C(N3CCOCC3)C(=O)c3ccccc3C2=O)cc1	4	46
CCOC(=O)c1ccsc1NC(=O)CC1Sc2ccccc2NC1=O (stereo unspecified)	1	0
O=C(Nc1ncc(Cc2cccc(C(F)(F)F)c2)s1)c1ccccc1[N+](=O)[O-]	-4	11
Cc1c(CCOC(=O)C23CC4CC(CC(C)(C4)C2)C3)sc[n+]1CC(=O)c1ccccc1	-1	99*
COc1ccc(-c2[nH]ncc2Oc2ccccc2)c(O)c1	-9	35
NCCSc1nc2ccccc2s1	7	10
Cc1sc(C=O)cc1COc1ccc(F)cc1Cl	-1	-8
COc1ccc(CNC(=O)[C@@H]2CC=C[C@@H]3CCN(Cc4ccc(Cl)c(Cl)c4)C(=O)[C@@H]32)cc1	-8	94*
O=C(CN1CCN(C(=O)Nc2ccc(F)cc2)CC1=O)NCc1ccc2c(c1)OCO2	3	1
COc1ccccc1CNS(=O)(=O)c1ccc2[nH]c3c(c2c1)CCCCC3	-5	98*
COc1cccc(C(=O)N2CCn3c(nnc3C(C)C)C2)c1	-1	-8
CCCn1cnnc1C1CCN(Cc2ccc(OCC)c(OC)c2)CC1	-1	8
